SMILES strings stand for the structures. Records with an inconclusive call do not appear. Activity calls are given as the source filed them. The calls were made as follows: active = hit-call score of the fitted dose curve at least 0.9, where 1 is the maximum; inconclusive = response in the unintended direction; inactive = score below 0.9.

The assay in a line: CCTE_Mundy_HCI_iCellGluta_NOG_NeuronCount: CCTE's Neurite Outgrowth Assay in iCellGluta cells for Neuron Count, Mundy Lab (AID 2284340).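 Also: cells fixed about 48 h after compound addition.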 The procedure: CCTE_Mundy_HCI_iCellGluta_NOG is a multiplexed, cell-based-readout assay that uses iCell GlutaNeurons from FUJIFILM Cellular Dynamics, Inc. (FCDI), human glutamatergic enriched neurons derived from induced pluripotent stem (iPS) cells, with measurements taken at 50.33 hours after chemical dosing in a microplate: 96-well plate.CCTE_Mundy_HCI_iCellGluta_NOG_NeuronCount is one of four components of the CCTE_Mundy_HCI_iCellGluta_NOG assay. It measures cell viability related to number of neurons using High Content Imaging of fluorescently labelled markers.Data from the assay component CCTE_Mundy_HCI_iCellGluta_NOG_NeuronCount was analyzed at the endpoint CCTE_Mundy_HCI_iCellGluta_NOG_NeuronCount in the positive analysis fitting direction relative to DMSO as the negative control and baseline of activity. Using a type of viability reporter, loss-of-signal activity can be used to understand developmental effects.
Exposure starts 2 hours post-plating by adding 10 ul of the working solution to 90 ul of media in the wells for a 1/10 dilution. Forty-eight hours after chemical treatment cells are fixed by direct addition of 100 ul of warm (37C) Dulbecco's phosphate buffered saline (DPBS) fixative solution containing 8% paraformaldehyde, 8% sucrose, and 0.1% of 3 mg/ml Hoechst 33342 into each well. Primary antibodies are prepared by dilution in Immunocytochemical Staining Buffer (ISB), 10X Dulbecco's PBS, 0.1% Saponin, 5% Bovine Serum Albumin, 0.5% NaN3 (Sodium Azide) and betaIII-tubulin (rabbit anti-betaIII-tubulin, 1:800) followed by Alexa Fluor-488 secondary (1:500) to label neuronal cell bodies and neurites. A Cellomics ArrayScan VTi HCS Reader is used for automated image acquisition and analysis of neurite outgrowth.
For the molecule `Cc1[nH]n(C)c(=O)c1C(=O)c1ccc(C(F)(F)F)cc1S(C)(=O)=O`, the molecule was called inactive.

As to `BrC1CC(Br)CC(Br)CC(Br)CC(Br)CC(Br)C1` (configuration not stated), the AC50 was 4.56 µM (active).

For `CC(CNC(=S)[S-])NC(=S)[S-].[Zn+2]` (configuration not stated), the AC50 is 12.7 µM (active).

Consider `O=C1CC2(CCCC2)CC(=O)N1CCCCN1CCN(c2ncccn2)CC1`, for which the outcome was inactive.

For the molecule `CCCCCC=C(C)C(CC)CCO` (configuration not stated), the outcome was inactive.

On to `CCc1ccccc1`, for which the outcome was inactive.

As to `C[C@@H]1CCO[C@H]2Cn3cc(C(=O)NCc4ccc(F)cc4F)c(=O)c(O)c3C(=O)N12`, the call was inactive.

For the molecule `C[C@@H]1CC[C@@H](C(C)(C)O)[C@H](O)C1`, the molecule was classed as inactive.

Consider `CC(C)c1nn(C(=O)NC(C)(C)C)c(=O)n1N`, for which the molecule was classed as inactive.

Turning to `CCCCCC(C)(CC)C(=O)NC` (configuration not stated), the molecule was classed as inactive.

For the molecule `CC(=O)N[C@@H](CC(=O)O)C(=O)O`, the outcome was inactive.

On to `CC(C)O`, for which the outcome was inactive.

By AC50 is commonly meant the concentration at which the activity in the assay is half-maximal.

The record behind these values is PubChem BioAssay (EPA / NIEHS).
